Screening results: PubChem BioAssay, National Center for Advancing Translational Sciences (NCATS)
TDP1 cell noCPT – qHTS for Inhibitors of human tyrosyl-DNA phosphodiesterase 1 (TDP1): qHTS in cells in absence of CPT; Potency, µM (titrated, usually from 46.2 µM), hits mostly inhibitors; 420,000 tested, 15% active; DT40 Tdp1-/- hTDP1 cells, no CPT, ATP luminescence, 48 h; AID 686978, 2013; also: nearly all actives have a fitted effect of over 55% in size
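Camptothecin absent (DMSO only). Human TDP1-complemented DT40 knockout cells, 400 cells/well, 37 °C for minimum 48 hr; ATP measured via CellTiter-Glo, 30 min dark incubation, luminescence.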
IL-1B inflam inh – inhibitors of inflammasome signaling (IL-1 beta secretion); THP-1 LPS/ATP IL-1B secretion, AlphaLISA, 16 h; stronger effect = lower value; activity change, % at 57.5 µM; 360,000 tested, 4.7% active; AID 743279; in the data active = activity change below about -50%; inconclusive = mostly about -30% to -49%
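Secreted IL-1B measured by AlphaLISA bead assay after 16 h compound exposure of THP-1 cells; compounds (final up to 57.5 uM) added 1 h before LPS (250 ng/mL) and ATP (1.25 mM) stimulation; lower signal means less secretion.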
HT1080NT lethal – kills 2HG-producing HT-1080-NT fibrosarcoma cells; HT-1080-NT fibrosarcoma viability, CellTiter-Glo ATP luminescence, 48 h; Potency, µM (top dose mostly 46.1 µM), hits mostly cytotoxic; 360,000 tested, 1.6% active;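 also: NT is the 2HG producing partner of a matched IDH1 knockdown line; nearly all actives have a fitted effect of over 55% in size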
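HT-1080-NT fibrosarcoma cells (2HG-overproducing), 750 cells/well in RPMI with 5% FBS, dosed after 2 h and incubated 48 h at 37C. CellTiter-Glo luminescence normalized to DMSO and no-cell wells; concentration-response curves fitted and classed.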
HT1080 IDH1KD tx – toxicity to HT-1080 IDH1 knockdown cells (counter line). AID 686971. HT-1080 IDH1 knockdown viability, ATP luminescence, 48 h. 360,000 tested, 2% active. Potency, µM (top dose mostly 46.1 µM), usual class: cytotoxic
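After a 2 h attachment period, IDH1KD HT-1080 cells took pin-transferred compound for 48 h at 37 °C; ATP-based luminescence after 10 min room-temperature reagent incubation reported viability.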
TDP1 cell CPT – growth inhibition of DT40 Tdp1-/-;hTDP1 cells with camptothecin (screen for TDP1 inhibitors); chicken DT40 Tdp1-/-;hTDP1 cells + 20 nM CPT, ATP luminescence, 48 h; Potency, µM (highest dose often 46.2 µM), most hits filed as inhibitors; 420,000 tested, 12% active; AID 686979; also: nearly all actives have a fitted effect of over 55% in size
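Chicken DT40 Tdp1-/- cells stably complemented with human TDP1 were seeded at 400 cells/well in medium containing 20 nM camptothecin, exposed to pin-transferred compounds, and grown at 37 °C for at least 48 hr. Viability was read as ATP luminescence.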
Of the large screens only hits and unclear results are named; the others gave an inactive call. This is a sample that favours compounds with a hit; in the whole collection about 19% have one here. Unless noted, calls follow the shape of the dose curve; as a rule, active = well fitted curve in the direction sought with a large enough effect; inconclusive = small, poorly fitted or top-dose-only effect, or another doubt; inactive = no such curve, though single readings can be large; an effect the other way counts as inactive or inconclusive.

CN1CCN(C(c2ccc(F)cc2)c2nnnn2Cc2cccs2)CC1 (stereo not drawn)	IL-1B inflam inh inconclusive
CCOC(=O)N1CCN(C(=O)/C(=C/c2ccc(N(C)C)cc2)NC(=O)c2ccccc2)CC1	none
CSc1ccc(C(=O)C2CCCN(C(=O)c3cccnc3SC)C2)cc1 (stereo not drawn)	TDP1 cell noCPT 16µM, TDP1 cell CPT inconclusive
COc1cc(CNc2cccc3[nH]c(C(F)(F)F)nc23)cc(OC)c1	TDP1 cell noCPT 26µM, TDP1 cell CPT 23µM
CC(NC(=O)C12CC3CC(C1)CC(n1cncn1)(C3)C2)C12CC3CC(CC(C3)C1)C2 (stereo not drawn)	TDP1 cell noCPT 8.2µM, TDP1 cell CPT 10.3µM
Cc1cccc(C)c1NC(=O)c1cnn(-c2ccccc2)c1C	IL-1B inflam inh -62
COc1ccc(NC(=O)c2c(NC(=O)CNCc3ccco3)sc3c2CCC3)c(OC)c1	TDP1 cell noCPT 21µM, TDP1 cell CPT inconclusive
C=CCn1c(=N)n(CC(=O)c2ccc(Br)cc2)c2ccccc21	TDP1 cell noCPT inconclusive, IL-1B inflam inh -83, HT1080NT lethal inconclusive, HT1080 IDH1KD tx inconclusive, TDP1 cell CPT inconclusive
CCOc1cc(N2CCOCC2)c(OCC)cc1NS(=O)(=O)c1cc(NC(C)=O)ccc1OC	none
O=C(CSc1nc2ccccc2c(=O)n1CC1CCCO1)N1CCN(c2ccccc2)CC1 (stereo not drawn)	TDP1 cell noCPT 23µM, HT1080NT lethal inconclusive, TDP1 cell CPT 26µM
CCOC(=O)C1CCN(c2ncnc3c(C)csc23)CC1	TDP1 cell noCPT 13µM, TDP1 cell CPT inconclusive
Cc1cc(=O)n(C(C)C(=O)N2CCCc3ccccc32)c2c1c(C)nn2-c1ccccc1 (stereo not drawn)	TDP1 cell noCPT inconclusive, TDP1 cell CPT 16.4µM (no result: IL-1B inflam inh, HT1080NT lethal, HT1080 IDH1KD tx)
Cc1ccc(C)c(Nc2cc(C)nc3ccccc23)c1	TDP1 cell noCPT 16.4µM, IL-1B inflam inh -70.3, HT1080 IDH1KD tx inconclusive, TDP1 cell CPT 14.6µM
CCOC(=O)C1CCCn2c1nc1sc3c(c1c2=O)CCCC3 (stereo not drawn)	none
Cc1noc(C)c1C(=O)OCC(=O)N1CCc2ccccc21	none
COC(=O)C1=CN(Cc2ccc(F)cc2)C=C(C(=O)OC)C1c1cc(OC)c(OC)c(OC)c1	none
COc1cc(NC(=O)Nc2nc(C(N)C(C)C)cs2)cc(OC)c1OC (stereo not drawn)	TDP1 cell noCPT inconclusive, HT1080NT lethal 16µM, HT1080 IDH1KD tx inconclusive, TDP1 cell CPT inconclusive
COc1cccc(OC)c1C(=O)OCCCOC(=O)c1c(OC)cccc1OC	none
COc1ccc(N2CCN(S(=O)(=O)c3ccc(OC)c(C(=O)N4CCOCC4)c3)CC2)cc1	none
COc1cc2c(cc1OC)CN(C(=O)CSc1nc(C)cc(C)c1C#N)CC2	TDP1 cell noCPT 21µM, IL-1B inflam inh inconclusive, TDP1 cell CPT 23µM
CCOC(=O)[C@]12CCC=C1N(Cc1ccc3c(c1)OCO3)C(=O)[C@H](CC(=O)N1CCSCC1)C2	TDP1 cell noCPT inconclusive, TDP1 cell CPT inconclusive
COc1ccc(CCC(=O)N/N=C(\C)c2ccc3c(c2)OCO3)cc1	none
COC(=O)C1=C(C)N(Cc2ccccc2)C(=NCCc2ccccn2)N[C@H]1c1cccc(C(F)(F)F)c1	TDP1 cell noCPT 14.6µM, TDP1 cell CPT 7.31µM
COc1ccc(-c2nc(CSc3nnc(C)n4c3cc3occc34)c(C)o2)cc1OC	TDP1 cell noCPT 12µM, TDP1 cell CPT 10µM (no result: IL-1B inflam inh, HT1080NT lethal, HT1080 IDH1KD tx)
CC1(C)C(=O)NCCN1C(=O)CSc1nccc(-c2ccc(Br)cc2)n1	TDP1 cell noCPT 16µM, HT1080NT lethal inconclusive, HT1080 IDH1KD tx inconclusive, TDP1 cell CPT inconclusive
O=[N+]([O-])c1sccc1CS(=O)(=O)c1ccccc1	TDP1 cell CPT inconclusive
O=C(O)c1cc(O)c2c(c1)[C@H]([C@H]1c3cc(C(=O)O)cc(O)c3C(=O)c3c(O[C@@H]4O[C@H](CO)[C@@H](O)[C@H](O)[C@H]4O)cccc31)c1cccc(OC3O[C@H](CO)[C@@H](O)[C@H](O)[C@H]3O)c1C2=O (stereo partly drawn)	TDP1 cell noCPT 15µM, HT1080 IDH1KD tx inconclusive, TDP1 cell CPT 15µM
CCOC(=O)C1CCN(CC(O)COc2ccc(C(C)=O)cc2)CC1 (stereo not drawn)	none
CCCCN1C(=O)C(=O)N(CC(=O)Nc2ccccc2C(=O)OCC)C1=O	TDP1 cell noCPT inconclusive, HT1080NT lethal inconclusive, HT1080 IDH1KD tx inconclusive, TDP1 cell CPT inconclusive
O=C1CCCc2nc(N3CCN(C(c4ccccc4)c4ccccc4)CC3)ncc21	TDP1 cell noCPT 20.6µM, TDP1 cell CPT 16.4µM
COc1cccc(CNC(=O)Nc2cccs2)c1	TDP1 cell noCPT inconclusive, TDP1 cell CPT 7.3µM
CC(C)C(c1nnnn1Cc1ccc2c(c1)OCO2)N1CCN(c2ccccc2)CC1 (stereo not drawn)	TDP1 cell noCPT 21µM
CC(C)C[C@H]1CN([C@@H](CC(C)C)CN2CCCC2CN2C(=S)NC[C@@H]2Cc2ccccc2)C(=S)N1CCc1ccccc1 (stereo partly drawn)	TDP1 cell noCPT inconclusive, TDP1 cell CPT inconclusive
Cc1ccc(S(=O)(=O)Nc2ccc(O)c(Sc3ncn[nH]3)c2)cc1	none
CCCCNC(=S)Nc1ccc(F)cc1	none
Cc1ccc(NC(=O)CSc2nc3cc(C(=O)NCC4CCCO4)ccc3c(=O)n2CC2CCCO2)cc1 (stereo not drawn)	TDP1 cell noCPT inconclusive, TDP1 cell CPT inconclusive
COc1ccc(OC)c(NC(=O)Nc2nc(C(C)N)cs2)c1 (stereo not drawn)	TDP1 cell noCPT inconclusive, IL-1B inflam inh -69
COC(=O)c1ccc(N2C(c3cc(OC)cc(OC)c3)=Cc3ccc(-c4ccc(C(N)=O)cc4)cc3C2CC(=O)C2CC2)cc1 (stereo not drawn)	TDP1 cell noCPT 18.4µM, TDP1 cell CPT inconclusive
COc1ccc(N(Cc2cc3ccc(C)cc3[nH]c2=O)C(=O)c2ccco2)cc1	TDP1 cell noCPT 20.6µM, TDP1 cell CPT 23.1µM
Cc1ccc(NNC(=O)c2cc(C(C)(C)C)nn2Cc2ccccc2)cc1	TDP1 cell noCPT inconclusive, IL-1B inflam inh inconclusive
COc1cc(Cc2nccc3cc(OC)c(OC)cc23)c(S(=O)(=O)O)cc1OC	none
COc1ccc(NC(=O)N2CCc3c(sc4c3CCCC4)C2c2ccccc2OC)cc1 (stereo not drawn)	TDP1 cell noCPT 13µM, TDP1 cell CPT 16µM (no result: IL-1B inflam inh, HT1080NT lethal, HT1080 IDH1KD tx)
O=C(Nc1cccc(Cl)c1)/C(=C\c1cccnc1)NC(=O)c1ccco1	none
Cc1cc(NN)nc(Cc2ccccc2)n1	none
Cc1nc2c(-c3ccc(F)cc3)c(C)nn2c(C)c1CCC(=O)N1CCN(c2ccccc2)CC1	TDP1 cell noCPT inconclusive, TDP1 cell CPT 18µM
CC(=O)c1cccc(OCCCOc2cccc3cccnc23)c1	TDP1 cell noCPT 16.4µM, TDP1 cell CPT inconclusive
CCc1nn(CC(=O)NCCCOC)c(=O)c2cc3ccccc3n12	none (no result: IL-1B inflam inh, HT1080NT lethal, HT1080 IDH1KD tx)
COc1ccc(C2C(O)C(c3c[nH]c4ccccc34)=NN2C(=O)CCl)cc1 (stereo not drawn)	TDP1 cell noCPT 0.58µM, IL-1B inflam inh -99, HT1080NT lethal 0.46µM, HT1080 IDH1KD tx 0.65µM, TDP1 cell CPT 0.33µM
Cc1ccc(-c2cc(C(=O)N3CCOCC3)c3ccccc3n2)cc1	none
